Compound activity deposited in PubChem BioAssay by SRMLSC.
Spn MK inh: S. pneumoniae mevalonate kinase inhibition; purified MK, PK/LDH-coupled NADH absorbance 340 nm; inhibition, % at 10 µM; 65,000 compounds, 0.48% hits; AID 555;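 active = ranked among the strongest by inhibition in the single 10 µM screen, a fixed top-ranked set picked for dose follow-up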
NADH enzymes: inhibitors of enzymes used to reach an NAD/NADH endpoint; coupled PK/LDH NADH assays, four targets; IC50, µM (doses to about 10 µM), for inactives: top-dose inhibition; 65,000 compounds, 0.02% hits; AID 774;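 active = single-dose screening hits from any of four coupled enzyme assays that gave an IC50 when retested across doses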;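 note: the DPM-DC format reads NADH fluorescence rather than 340 nm absorbance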
A340 absorber: compound absorbs light at 340 nm. compound absorbance at 340 nm, fold over control. fold change at 10 µM. 65,000 tested, under 10 active. AID 708;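 active = at 10 µM dose, initial 340 nm absorbance at least 2 fold that of control wells; inactive = change under 2 fold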;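 note: initial absorbance extrapolated from kinetic A340 decline of NADH oxidation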
PMK inhibit: S. pneumoniae PMK inhibition; purified PMK, PK/LDH-coupled NADH absorbance 340 nm; inhibition, % at 10 µM; 65,000 compounds, 0.49% hits;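 active = top-ranked compounds by inhibition in the single 10 µM screen, taking a fixed number of the strongest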;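 note: 0% = full reaction with DMSO carrier and 100% = background rate without enzyme reaction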
Fluor 339 460: intrinsic fluorescence of library compounds, ex339/em460 – biochemical, MLSMR library, data from DPM-DC assay, artefact control, profiling panel | fluorescence fold increase at 10 µM | 65,000 compounds, 5.5% hits | AID 709 | compound autofluorescence, ex339/em460 nm, NADH buffer; stronger effect = higher value; 1 = no-compound wells, NADH background;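 active = at 10 µM, mean starting fluorescence two-fold or more over control wells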;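 note: signal is the first read of a kinetic run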
DPM-DC inhibit: S. pneumoniae DPM-DC inhibition; calls only at 10 µM; 65,000 compounds, 0.49% hits; AID 556; purified DPM-DC, PK/LDH coupled NADH fluorescence;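 active = the 320 compounds with the highest percent inhibition in the single-dose primary screen, excluding strongly autofluorescent ones, cut at about 32% in these data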;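 note: kinetic rate of NADH fluorescence loss reporting ADP formed by the decarboxylase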
Numbers without * were called inactive; i = inactive; / = no result shown; + = active, no number; [ ] = dose if it differs, or a comment. Hits are enriched below; roughly 6.8% of the tested compounds scored in any of these assays.

SMILES	Spn MK inh	NADH enzymes	A340 absorber	PMK inhibit	Fluor 339 460	DPM-DC inhibit
CCCCOCCCn1c(N)c(C(=O)OCCOC)c2nc3ccccc3nc21	12	9%	1.1	5	2.3*	/
CCOC(=O)c1cccc([P+](=O)O)c1	0	1%	0.99	0	1.1	i
CC(C)Cn1cc(C(=O)N2CCC3(CC2)OCCO3)c2c3ccccc3n(C)c2c1=O	8	11%	1	14	4.3*	/
COc1cc2[nH]c(=O)n(-c3ccccc3)c(=O)c2cc1OC	2	1%	1.1	0	2.1*	/
CC(C)OC(=O)c1c(N)n(CC2CCCO2)c2nc3ccccc3nc12 (stereo unspecified)	9	5%	1	15	3*	/
Cc1cccn2c(=O)c3cc(C(=O)N4CCC5(CC4)OCCO5)n(C)c3nc12	8	10%	1.1	12	5*	/
COCC(C)OC(=O)c1c(N)n(Cc2ccco2)c2nc3ccccc3nc12 (stereo unspecified)	1	5%	1.1	9	2.3*	/
Cn1ccnc1P(=S)(c1nccn1C)c1nccn1C	0	3%	1	8	1.1	i
O=P(/C(=N/O)N1CCOCC1)(N1CCOCC1)N1CCOCC1	12	6%	0.98	6	1.1	i
COc1ccc(CN2CCN(C(=O)Cc3ccccc3)CC2)c(OC)c1	52*	7%	1	0	1	i
COCCOC(=O)c1c(N)n(Cc2ccccc2)c2nc3ccccc3nc12	10	11%	1.1	12	3.9*	/
Nc1c(C(=O)OC2CCCCC2)c2nc3ccccc3nc2n1CC1CCCO1 (stereo unspecified)	9	10%	1.1	10	3.6*	/
CCOC(=O)c1c(N)n(Cc2ccco2)c2nc3ccccc3nc12	8	8%	1.1	8	2.2*	/
COc1ccccc1N1CCN(Cc2ccccc2F)CC1	51*	17%	1.1	0	1	i
O=C(C1CC(=O)N(c2ccc(F)c(Cl)c2)C1)N1CCC2(CC1)OCCO2 (stereo unspecified)	0	2%	1	5	1.1	i
C=C1N2CCC(CC2)C1(O)c1ccccc1C (stereo unspecified)	7	6%	1.1	11	1.1	i
Nc1c(C(=O)NCc2ccco2)c2nc3ccccc3nc2n1Cc1ccc(F)cc1	4	4%	1.1	3	2.2*	/
Clc1ccc(COC(Cn2ccnc2)c2ccc(Cl)cc2Cl)c(Cl)c1 (stereo unspecified)	9	5%	0.97	9	0.99	i
Cn1cc(C(=O)N2CCC3(CC2)OCCO3)c2c3ccccc3n(C)c2c1=O	1	11%	1.1	9	3.4*	i
CCC(=NCc1cccnc1)c1c(O)n(Cc2ccccc2)c(=O)[nH]c1=O	3	4%	1	10	1.1	i
CCCCn1c(NC(=O)c2ccco2)c(C(=O)OCC)c2nc3ccccc3nc21	4	7%	1.1	10	3.8*	/
COc1cc2[nH]c(=O)n(-c3cccc(Cl)c3)c(=O)c2cc1OC	1	2%	1.1	0	1.6	i
COC(=O)CC1=C(C(=O)OC)C2(C(=O)N(C)c3ccccc32)C(C#N)=C(N)O1 (stereo unspecified)	4	1%	1.1	0	1.1	i
Cn1c(O)c(C=NC2C(=O)C3(C)CCC2C3(C)C)c(=O)n(C)c1=O (stereo unspecified)	7	5%	1	7	1.1	i
COc1cc(C2NCc3ccccc3-n3cccc32)ccc1O (stereo unspecified)	2	3%	1	5	0.98	i
SMILES	Spn MK inh	NADH enzymes	A340 absorber	PMK inhibit	Fluor 339 460	DPM-DC inhibit
CC(C)CCOC(=O)c1c(N)n(CC2CCCO2)c2nc3ccccc3nc12 (stereo unspecified)	8	9%	1.1	10	3.9*	/
Cn1cccc1CNCCc1ccccc1F	8	8%	1	15	1.1	i
Cc1cc(N2C(=O)C3CCCN3C2c2sccc2C)no1 (stereo unspecified)	4	6%	1	13	1.1	i
CN(C)[C@@H]1C(=O)C(C(N)=O)=C(O)[C@@]2(O)C(=O)C3=C(O)c4c(O)cccc4[C@@](C)(O)[C@H]3[C@H](O)[C@@H]12	9	125µM*[fluoresces]	1	4	2	+[fluoresces]
Cn1c(=O)cc(OCC(=O)N2CCN(C3CCCCC3)CC2)c2ccccc21	6	1%	0.99	1	1.1	i
COCCCn1c(N)c(C(=O)NCCC(C)C)c2nc3ccccc3nc21	6	8%	1	9	3.7*	/
O=C(c1ccc2nc(-c3ccco3)c(-c3ccco3)nc2c1)N1CCC2(CC1)OCCO2	12	5%	1	9	1.8	i
CN1CCC(OC(=O)C2c3ccccc3Oc3ccccc32)CC1	0	2%	0.98	3	1.1	i
O=C(c1cc2c(s1)CCCC2)N1CCC2(CC1)OCCO2	0	1%	1.1	3	1.1	i
Cn1c(C(=O)N2CCC3(CC2)OCCO3)cc2c(=O)n(C)c3ccccc3c21	0	2%	1	14	1.1	i
C=COCCn1c(C)c(C(=O)OCC)c2cc(O)ccc21	7	5%	1.1	8	1.1	i
CCOc1ccc(-c2cc(C(=O)N3CCC4(CC3)OCCO4)c3ccccc3n2)cc1	0	5%	1.1	9	5.2*	/
CCn1nc(-c2cccs2)nc2c(=O)n(C)c(=O)nc1-2	63*	8.4µM*	0.5	11	0.06	+
CCC(=Nc1ccc(OC)cc1OC)c1c(O)n(C)c(=O)n(C)c1=O	1	6%	1.1	17	1	i
COc1ccccc1N1CCN(Cc2ccccc2Cl)CC1	49*	16%	1.1	0	1.1	i
O=C(Cn1ncc2ccsc2c1=O)N1CCC2(CC1)OCCO2	3	1%	1	0	1.1	i
CCCCP(=O)(O)c1ccccc1	5	4%	1	7	1.1	i
COC(=O)CC1(Cc2ccccc2)C(=O)NC(=O)NC1=O	6	2%	0.98	0	1.1	i
O=c1c2ccccc2nc(N2CCCC2)n1-c1ccc(Cl)cc1	1	4%	1	0	3.3*	i
COc1ccc(Cn2c(N)c(C(=O)NCc3ccco3)c3nc4ccccc4nc32)cc1	0	1%	1.1	2	4.9*	/
Cn1c2ccccc2c2c(C(=O)N3CCC4(CC3)OCCO4)cn(C3CCCCC3)c(=O)c21	1	10%	1.1	19	2.1*	/
O=C(Cn1c(=O)c(C(F)(F)F)nc2ccccc21)N1CCC2(CC1)OCCO2	0	12%	1.1	15	2*	i
O=C(c1ccc2nc3ccc(Cl)cc3c(=O)n2c1)N1CCC2(CC1)OCCO2	0	3%	1.1	7	3.3*	/
CCCCCCOC(=O)c1ccccc1N	4	4%	1.1	4	2.1*	/
